# Source: PubChem BioAssay
# Results with a measured potency or affinity are listed apart. Inconclusive results are not listed. Unmarked numbers belong to inactive results. Active and inactive are the calls of the source. Unless noted, how the calls were made is not given here.
# Legend:
# [1] = RMG-1 ovarian cancer cell viability loss – cherry-pick, dose response (AID 687029;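 active means signal drop whose fitted half-maximal concentration is at most twice the top valid dose, in every test run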;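 further: cells exposed to compound for 96 hours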)
# [2] = CMV-driven luciferase expression suppression in HEK293 – cell-based, luminescence, dry powder, counter-screen for Pax8 inhibitor project, dose response (AID 743020;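 active means signal-lowering compounds whose fitted half-maximal concentration is at or below twice the top tested dose in every run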;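 further: HEK293 cells stably expressing the CMV luciferase reporter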)
# [3] = general cell-killing toxicity readout – plate reader, dry powder samples, cytotoxicity control for PAX8 inhibitor project, dose response (AID 743021)
# [4] = IGROV1 cell killing – plate reader, dry powder samples, PAX8 inhibitor project, dose response (AID 743043);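 further: more negative means fewer viable cells or more cytotoxicity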
# [5] = OVCAR-3 cell viability loss – plate reader, dry powder samples, PAX8 inhibitor project, dose response (AID 743044); settings: max activity: at 35 µM, active compounds read low unless noted
# [6] = toxicity toward immortalized ovarian surface epithelium – cell-based, plate reader, dry powder samples, cytotoxicity control for PAX8 inhibitor project, dose response (AID 743045);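 further: 0% = neutral control median and -100% = positive control median; more negative values mean more cell killing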
# [7] = A2780 cell killing – plate reader, dry powder samples, cytotoxicity control, dose response (AID 743046);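 further: 0% = neutral control wells and -100% = cytotoxic reference compound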
# [8] = OVCAR8 cell viability loss – plate reader, dry powder samples, PAX8 project, dose response (AID 743197)
# [9] = A549 cell cytotoxicity, dose response, cytotoxicity control, plate reader, cherry-pick, antagonist series (AID 743412);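 further: 0% = neutral control wells and -100% = positive control wells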
# [10] = toxicity toward HepG2 liver cells – cell-based, plate reader, cherry-pick, antagonist series, cytotoxicity control, dose response (AID 743416);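 further: 0% = neutral control wells and -100% = positive control wells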
# [11] = biological target: Melanocortin receptor 4 (Homo sapiens) (UniProt P32245); test: blockade of melanocortin 4 receptor signaling – cell-based, plate reader, cherry pick, counter-screen for LGR2 antagonist project, dose response (AID 743444)
compound,measurement,setting,value
C[C@@H]1CN([C@@H](C)CO)C(=O)c2cc(NC(=O)Nc3ccc(C(F)(F)F)cc3)ccc2O[C@@H](C)CCCCO[C@@H]1CN(C)CC1CCCCC1,outcome,[1],inactive
same,outcome,[2],inactive
same,outcome,[3],inactive
same,outcome,[4],inactive
same,max activity,[5],15.9%
same,outcome,[6],inactive
same,outcome,[7],inactive
same,outcome,[8],inactive
C[C@H](CO)N1C[C@H](C)[C@@H](CN(C)CC2CCCCC2)Oc2c(NC(=O)CCCCCC(=O)Nc3ccccc3N)cccc2C1=O,outcome,[1],inactive
same,outcome,[2],inactive
same,outcome,[3],inactive
same,outcome,[4],inactive
same,max activity,[5],"16% [at 1 µM, active compounds read low]"
same,outcome,[6],inactive
same,outcome,[7],inactive
O=C(COC(=O)c1ccco1)Nc1cccc(S(=O)(=O)N2CCOCC2)c1,outcome,[1],inactive
same,outcome,[2],inactive
same,outcome,[3],inactive
C[C@H](CO)N1C[C@H](C)[C@H](CN(C)Cc2ccc(-c3ccccc3)cc2)Oc2ccc(NS(=O)(=O)c3ccc(F)cc3)cc2CC1=O,outcome,[1],inactive
same,outcome,[2],inactive
same,outcome,[3],inactive
same,outcome,[4],inactive
same,max activity,[5],-42.4%
same,outcome,[6],inactive
same,outcome,[7],inactive
C[C@@H]1CN([C@@H](C)CO)S(=O)(=O)c2ccc(C#Cc3ccc(F)cc3)cc2O[C@@H]1CN(C)C(=O)NC1CCCCC1,outcome,[1],inactive
same,outcome,[2],inactive
same,outcome,[3],inactive
same,outcome,[4],inactive
same,max activity,[5],"23.4% [at 1 µM, active compounds read low]"
same,outcome,[6],inactive
same,outcome,[7],inactive
same,outcome,[8],inactive
Cc1ccc(S(=O)(=O)Nc2cccc3c2O[C@@H](CN(C)Cc2ccc(Oc4ccccc4)cc2)[C@@H](C)CN([C@H](C)CO)C3=O)cc1,outcome,[1],inactive
same,outcome,[2],inactive
same,outcome,[3],inactive
same,outcome,[4],inactive
same,max activity,[5],"15.8% [at 1 µM, active compounds read low]"
same,outcome,[6],inactive
same,outcome,[7],inactive
same,outcome,[8],inactive
CCOC(=O)/C=C/C(=O)Nc1cc(S(=O)(=O)Nc2ccc(OC)cc2)ccc1N1CCOCC1,outcome,[1],inactive
same,outcome,[2],inactive
same,outcome,[3],inactive
Cc1ccc(S(=O)(=O)Nc2ccc3c(c2)C(=O)N([C@@H](C)CO)C[C@@H](C)[C@@H](CN(C)S(=O)(=O)c2ccc(Cl)cc2)OCCCC[C@@H](C)O3)cc1,outcome,[1],inactive
same,outcome,[2],inactive
same,outcome,[3],inactive
same,outcome,[4],inactive
same,max activity,[5],-15%
same,outcome,[6],inactive
same,outcome,[8],inactive
O=C(N/N=C/c1c[nH]c2ccccc12)c1[nH]c2ccc(Br)cc2c1-c1ccccc1,outcome,[1],inactive
same,outcome,[2],inactive
same,outcome,[3],inactive
C[C@@H]1CN([C@H](C)CO)C(=O)c2cc(NC(=O)Nc3ccc(C(F)(F)F)cc3)ccc2O[C@@H](C)CCCCO[C@H]1CN(C)Cc1ccccc1,outcome,[1],inactive
same,outcome,[2],inactive
same,outcome,[3],inactive
same,outcome,[4],inactive
same,max activity,[5],"12% [at 30 µM, active compounds read low]"
same,outcome,[6],inactive
same,outcome,[7],inactive
same,outcome,[8],inactive
Cc1ccc(S(=O)(=O)N(C)C[C@H]2Oc3c(NC(=O)Nc4cccc5ccccc45)cccc3C(=O)N([C@@H](C)CO)C[C@@H]2C)cc1,outcome,[1],inactive
same,outcome,[2],inactive
same,outcome,[3],inactive
COc1ccc(CN(C)C[C@H]2OCCCC[C@H](C)Oc3ccc(NC(=O)Nc4ccc(C(F)(F)F)cc4)cc3C(=O)N([C@H](C)CO)C[C@@H]2C)cc1,outcome,[1],inactive
same,outcome,[2],inactive
same,outcome,[3],inactive
same,outcome,[4],inactive
same,max activity,[5],"-28.6% [at 8 µM, active compounds read low]"
same,outcome,[6],inactive
same,outcome,[7],inactive
same,outcome,[8],inactive
COc1ccc(S(=O)(=O)Nc2ccc3c(c2)C(=O)N([C@H](C)CO)C[C@H](C)[C@@H](CN(C)Cc2ccc(Cl)c(Cl)c2)OCCCC[C@@H](C)O3)cc1,outcome,[1],inactive
same,outcome,[2],inactive
same,outcome,[3],inactive
same,outcome,[4],inactive
same,max activity,[5],"-37.4% [at 8 µM, active compounds read low]"
same,outcome,[6],inactive
same,outcome,[7],inactive
same,outcome,[8],inactive
COc1ccc(-c2ccc3c(c2)[C@@H]2[C@@H](CCN2C(=O)NC2CCCCC2)[C@H](CO)N3C)cc1,outcome,[1],inactive
same,outcome,[2],inactive
same,outcome,[3],inactive
same,outcome,[4],inactive
O=C(Nc1ccc(C(F)(F)F)cc1)Nc1ccc2c(c1)[C@H]1C[C@H](CC(=O)N3CCc4ccccc4C3)O[C@H](CO)[C@H]1O2,outcome,[1],inactive
same,outcome,[2],inactive
same,outcome,[3],inactive
same,outcome,[4],inactive
same,max activity,[5],"20.8% [at 0.5 µM, active compounds read low]"
same,outcome,[6],inactive
same,outcome,[8],inactive
CCN(CC)c1ccc2c(cc1=O)[C@@H](NC)CCc1cc(OC)c(OC)c(OC)c1-2,outcome,[1],inactive
same,outcome,[2],inactive
same,outcome,[3],inactive
Cc1nc(SCC(=O)Nc2nc3ccccc3s2)c(C#N)c(C)c1C,outcome,[9],inactive
O=C(/C=C/c1ccccc1)Nc1cccc(C(=O)O)c1,outcome,[9],inactive
CC(=O)Nc1ccc(S(=O)(=O)c2ccnc3cc(Cl)ccc23)cc1,outcome,[10],inactive
same,outcome,[11],inactive
O=[N+]([O-])c1ccc(N/N=C/c2sc(N3CCOCC3)nc2-c2ccccc2)c(S(=O)(=O)Nc2ccc(Cl)cc2)c1,outcome,[1],inactive
same,outcome,[3],inactive
O=C(COc1ccccc1-c1ccccc1)N/N=C/c1ccc2ccccc2c1,outcome,[1],inactive
same,outcome,[3],inactive
COc1ccc(OC)c(-c2nnc3n2N=C(c2ccc(OC)c(OC4CCCC4)c2)CS3)c1,outcome,[1],inactive
same,outcome,[3],inactive
COc1ccc(NC(=O)C(=O)NCC2CCCN2S(=O)(=O)c2ccc(C)cc2)cc1 (stereo unspecified),outcome,[1],inactive
same,outcome,[3],inactive
CN1CCc2c(sc(NC(=O)c3ccc([N+](=O)[O-])o3)c2C(N)=O)C1,outcome,[1],inactive
same,outcome,[3],inactive
COc1ccc2c(C)nc(Nc3nc(-c4ccccc4)cc(=O)[nH]3)nc2c1,outcome,[1],inactive
same,outcome,[3],inactive
COc1cc2c(c(OC)c1OC)-c1ccc(SC)c(=O)cc1C(NC=O)CC2 (stereo unspecified),outcome,[1],inactive
same,outcome,[3],inactive
COc1cc2c(c(OC)c1OC)-c1ccc(SC)c(=O)cc1C(NC(=O)C(F)(F)F)CC2 (stereo unspecified),outcome,[1],inactive
same,outcome,[3],inactive
Cc1cccc(N(C)S(=O)(=O)c2ccc(-c3cnc(C4CC4)o3)cc2)c1,outcome,[1],inactive
same,outcome,[3],inactive
CC1CCCC=CC2CC(OC(=O)CN(C)C)CC2C(O)C=CC(=O)O1 (stereo unspecified),outcome,[1],inactive
same,outcome,[3],inactive
Cn1nnnc1Sc1ncnc2scc(-c3cc4ccccc4o3)c12,outcome,[1],inactive
same,outcome,[3],inactive
O=S(=O)(NC1CCCCC1N1CCN(c2ccccc2F)CC1)c1ccccc1 (stereo unspecified),outcome,[1],inactive
same,outcome,[3],inactive
O=C(/C=C/c1cccs1)NC(=S)NNC(=O)c1ccccc1O,outcome,[1],inactive
same,outcome,[3],inactive
CCCCC(=O)NC(c1ccccc1)c1ccc2cccnc2c1O (stereo unspecified),outcome,[1],inactive
same,outcome,[3],inactive
COc1cc([C@@H]2c3cc4c(cc3[C@H](O)[C@H]3COC(=O)[C@H]23)OCO4)cc(OC)c1OC,outcome,[1],inactive
same,outcome,[3],inactive
O=[N+]([O-])c1ccc(O)c(-c2cc(C(F)(F)F)nc(-c3ccccc3)n2)c1,outcome,[1],inactive
same,outcome,[3],inactive
Cn1nnnc1Sc1ncnc2scc(-c3ccsc3)c12,outcome,[1],inactive
same,outcome,[3],inactive
CCCc1ccc(C(=O)O/N=C(\N)c2ccccn2)cc1,outcome,[1],inactive
same,outcome,[3],inactive
CC[C@@H]1CCC[C@@H](O)[C@@H](C)C(=O)O[C@H](C)[C@@H](C)C/C=C(C)/C(OC)=C\C(=O)N(C)C([C@@H](C)CC)C(=O)N(C)[C@@H](C(C)C)C(=O)N(C)[C@@H](COC)C(=O)N2CCC[C@H]2C(=O)N(C)[C@@H](C(C)C)C(=O)N2CCC[C@H]2C(=O)O1 (stereo partly specified),outcome,[1],inactive
same,outcome,[3],inactive
Cc1cccc2sc(N(CCCN(C)C)C(=O)CCS(=O)(=O)c3ccccc3)nc12,outcome,[1],inactive
same,outcome,[3],inactive
COc1ccc(-n2ncc(Cl)c(Cl)c2=O)cc1,outcome,[1],inactive
same,outcome,[3],inactive
O=c1[nH]nnc2c1ncn2C1OC(CO)C(O)C1O (stereo unspecified),outcome,[1],inactive
same,outcome,[3],inactive
CC(=O)Nc1ccc(Sc2ccc([N+](=O)[O-])o2)cc1,outcome,[1],inactive
same,outcome,[3],inactive
CCOCC(=O)NC1CCc2cc(OC(=O)COCC)c(OC)c(OC)c2-c2ccc(SC)c(=O)cc21 (stereo unspecified),outcome,[1],inactive
same,outcome,[3],inactive
OC[C@H]1O[C@@H](n2cnc3c(NCc4ccco4)ncnc32)[C@H](O)[C@@H]1O,outcome,[1],inactive
same,outcome,[3],inactive
C=CC(=O)N1C/C(=C/c2ccc(F)cc2)C(=O)/C(=C\c2ccc(F)cc2)C1,outcome,[1],inactive
same,outcome,[3],inactive
Cc1ccc(/C=N/NC(=O)COc2ccccc2-c2ccccc2)cc1,outcome,[1],inactive
same,outcome,[3],inactive
Cc1cc(C)c2nc(SCC(=O)N3CC(=O)Nc4ccccc43)c(C#N)cc2c1,outcome,[1],inactive
same,outcome,[3],inactive
Cc1cccc(/C=C(\c2nc3ccccc3[nH]2)S(=O)(=O)c2ccccc2)c1,outcome,[1],inactive
same,outcome,[3],inactive
CCC(=O)N1CCN(c2ccc(NC(=O)c3ccc([N+](=O)[O-])o3)cc2Cl)CC1,outcome,[1],inactive
same,outcome,[3],inactive
CCCCC(=O)NC(c1ccccc1OC)c1ccc2cccnc2c1O (stereo unspecified),outcome,[1],inactive
same,outcome,[3],inactive
O=C(CCl)Nc1cc2[nH]c(=O)[nH]c2cc1Br,outcome,[1],inactive
same,outcome,[3],inactive
O=C(Nc1ccc(N2CCN(C(=O)c3cccs3)CC2)cc1)c1ccc([N+](=O)[O-])o1,outcome,[1],inactive
same,outcome,[3],inactive
O=C(C[C@@H]1C[C@H]2c3cc(NS(=O)(=O)c4ccc(F)cc4)ccc3O[C@H]2[C@H](CO)O1)NCc1ccc(-c2ccccc2)cc1,outcome,[1],inactive
same,outcome,[3],inactive
O=C(NC(Nc1nc2ccc([N+](=O)[O-])cc2s1)(C(F)(F)F)C(F)(F)F)c1ccccc1Cl,outcome,[1],inactive
same,outcome,[3],inactive
CCOc1ccc(C(=O)c2cc([N+](=O)[O-])ccc2N2CCOCC2)cc1,outcome,[1],inactive
same,outcome,[3],inactive
N#C[C@@H]1[C@H](c2ccc(C#Cc3ccc(F)cc3)cc2)[C@@H](CO)N1C(=O)Nc1ccc(F)cc1,outcome,[1],inactive
same,outcome,[3],inactive
CCOC(=O)N1CCC(NC(=O)c2ccc3c(c2)N=C(C)c2c(C)ccc(C)c2S3)CC1,outcome,[1],inactive
same,outcome,[3],inactive
COc1cccc2c1C(=O)c1c(O)c3c(c(O)c1C2=O)C[C@@](O)(C(=O)CO)C[C@@H]3O[C@H]1C[C@H](N)[C@H](O)[C@H](C)O1,outcome,[1],inactive
same,outcome,[3],inactive
O=C(CCS(=O)(=O)c1ccc(Cl)cc1)Nc1nc(-c2ccncc2)cs1,outcome,[1],inactive
same,outcome,[3],inactive
O=C(NCCc1ccccc1F)c1ccc2c(c1)OCCO2,outcome,[1],inactive
same,outcome,[3],inactive
O=C(Nc1cccc(C(F)(F)F)c1)Nc1ccc(N2CCCC2)c(S(=O)(=O)Nc2ccccc2Cl)c1,outcome,[1],inactive
same,outcome,[3],inactive
O=C(CCCN1C(=O)/C(=C/c2cccc(Br)c2)SC1=S)Nc1ccccn1,outcome,[1],inactive
same,outcome,[3],inactive
CC(=NNc1cc(C)c2ccccc2n1)c1ccccn1,outcome,[1],inactive
same,outcome,[3],inactive
O=C(C1CC1)N1C[C@@H]2N[C@H](C1)C2c1ccc(-c2ccccc2F)cc1 (stereo partly specified),outcome,[1],inactive
same,outcome,[3],inactive
CCOC(=O)c1ccc(NC(=O)Cn2ncc(Cl)c(Cl)c2=O)cc1,outcome,[1],inactive
same,outcome,[3],inactive
Cc1cc(-c2n[nH]c(=S)n2/N=C/C(Br)=C/c2ccccc2)n[nH]1,outcome,[1],inactive
same,outcome,[3],inactive
CC(=O)NC(c1ccc(C(C)C)cc1)c1ccc2cccnc2c1O (stereo unspecified),outcome,[1],inactive
same,outcome,[3],inactive
COc1ccc(-c2cnc3c(NC=O)cc(-c4cccc(NS(C)(=O)=O)c4)cn23)cc1OC,outcome,[1],inactive
same,outcome,[3],inactive
CC(=O)Nc1ccc(-c2ccnc3c2CC(C(=O)NCc2ccccc2)O3)cc1 (stereo unspecified),outcome,[1],inactive
same,outcome,[3],inactive
O=C(NN=Cc1c(O)ccc2ccccc12)c1ccncc1,outcome,[1],inactive
same,outcome,[3],inactive
